Data reported in PubChem BioAssay AID1347075 (National Center for Advancing Translational Sciences (NCATS), 2019).
About 5,500 (1.4%) of roughly 400,000 compounds were called active. Where a call stands in place of a potency, no number is given. Not shown: some 9% with an inconclusive outcome. This is one part of a sample in which actives are shown more often than they occur. The call rests on the fitted dose curve; in most records, active means well fitted cell-killing curve with a large enough effect; inconclusive means small, poorly fitted or top-dose-only effect, or effect the other way; inactive means flat fitted curve, though single readings scatter.

assay: qHTS assay for MDR1-selective chemotherapeutics: Primary screen using the parental adenocarcinoma cell KB-3-1; conditions: KB-3-1 viability, CellTiter-Glo ATP luminescence, 72 h; series mostly up to 46.1 µM; further: nearly all actives have a fitted effect of over 60% in size
Procedure, shortened: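 KB-3-1 parental drug-naive adenocarcinoma cells in DMEM/10% FBS, incubated 72 h at 37 C with pin-transferred compounds across a concentration series. Viability by CellTiter-Glo luminescence; concentration-response curves fitted after normalization.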
Potency means the concentration at half of the fitted maximal effect.

| Structure (SMILES) | Potency |
| --- | --- |
| O=C(Cn1cnc2c(cnn2-c2ccc(F)cc2)c1=O)NCCc1ccccc1 | inactive |
| CCN(CC)CCNc1ncnc2c1cnn2-c1cc(Cl)ccc1C | inactive |
| COc1ccc(Nc2cc(=O)n(-c3ccccc3)c3c2c(=O)n(C)c(=O)n3C)cc1 | inactive |
| Cc1ccc(C)c(N2CCN(C(=O)CN3C(=O)COc4ccc(S(=O)(=O)N5CCCCCC5)cc43)CC2)c1 | inactive |
| C=CCn1c(SCC(=O)NC(=O)Cc2ccccc2)nc2ccccc2c1=O | inactive |
| Cc1ccc(-c2nc(CS(=O)(=O)CC(=O)NCc3ccccc3Cl)c(C)o2)cc1 | inactive |
| O=S1(=O)N=C(Oc2cccc(Br)c2)c2ccccc21 | inactive |
| CCc1cccc(C)c1NS(=O)(=O)c1ccc(-c2cc(C)no2)s1 | 1.16 µM (active) |
| CCCc1nc2sc3c(c2c(=O)n1NC(=O)CCCl)CCCC3 | 23.1 µM (active) |
| Cc1ccc(N2CCN(C(=O)CCc3c(C)nc4c(c3C)c(=O)n(C)c(=O)n4C)CC2)c(C)c1 | inactive |
| CCCC[C@H]1COCCS(=O)(=O)N1Cc1cccc(Cl)c1 | inactive |
| Cc1ccc(C)c(N2CCN(S(=O)(=O)c3ccc4c(c3)C(C(C)C)C(=O)N4)CC2)c1 (configuration not stated) | inactive |
| N#Cc1c(-c2cccs2)nc(SCC(=O)c2ccc(Br)cc2)[nH]c1=O | inactive |
| O=S(=O)(NCC(c1ccco1)N1CCOCC1)c1cc(F)ccc1F (configuration not stated) | inactive |
| CC(C)OC(=O)CN1C(=O)C(=O)c2ccccc21 | 18.4 µM (active) |
| CCOc1ccc(C(=O)c2cn(Cc3ccc(F)cc3)c3ccc(F)cc3c2=O)cc1 | inactive |
| O=[N+]([O-])c1cc(Br)c(O)c(/C=N/Nc2nc3ccccc3s2)c1 | 23.1 µM (active) |
| COc1ccc(C(O)c2nc(-c3ccc4c(c3)OCO4)cs2)cc1 (configuration not stated) | inactive |
| COc1ccccc1C(=O)Nc1nc2nc(-c3ccccc3)cc(=O)n2[nH]1 | inactive |
| CCOC(=O)C1=CC[C@@H](c2ccccc2)N(S(=O)(=O)c2ccc(C)cc2)[C@H]1c1cccc(OC)c1 | inactive |
| COc1ccccc1N1CCN(CCCNC(=O)c2cnn(-c3ccccc3Cl)c2C2CCN(C(=O)OC(C)(C)C)CC2)CC1 | inactive |
| Oc1ccc(Br)cc1C1C=C(c2ccc3c(c2)OCO3)NC(c2ccc(Cl)cc2)N1 (configuration not stated) | inactive |
| C/C=C/c1ccc(OCC(=O)OCC(=O)Nc2c(C)nn(-c3ccccc3)c2C)c(OC)c1 | inactive |

| Structure (SMILES) | Potency |
| --- | --- |
| CCOc1ccc(Br)cc1CSC(=N)N | 23.1 µM (active) |
| COC(=O)c1ccccc1NC(=O)c1cnn(-c2ccc(F)cc2)c1-n1cccc1 | inactive |
| O=C(c1cc(Cl)cc(Cl)c1)N1CCC(=O)N(C(COCc2ccccc2)Cc2ccccc2)CC1 (configuration not stated) | inactive |
| O=C(CN1CCCCCC1)Nc1ccc(S(=O)(=O)N2CCCCC2)cc1 | inactive |
| CNC(=O)C[C@H]1C(=O)N(c2ccc(OC)cc2)C[C@@H]1Cc1ccccc1 | inactive |
| O=C(NC1CCCCC1)c1ccc2c(c1)N(Cc1ccc(Cl)cc1)C(=O)c1ccccc1S2=O (configuration not stated) | inactive |
| CN(C)c1ccc(/C=C/c2c3ccccc3nc3ccccc23)cc1 | inactive |
| COc1ccc(Nc2ncc(C(=O)N3CCN(c4ccccc4OC)CC3)c3ccccc23)cc1 | inactive |
| CC(C)c1nnc(NC(=O)COC(=O)/C=C/c2ccc([N+](=O)[O-])cc2)s1 | inactive |
| CN(C)Cc1cn(-c2ccccc2)nc1-c1ccccc1 | inactive |
| COc1cccc(-n2c(SCC(=O)NC3CCCCC3)nc3n[nH]c(C)c3c2=N)c1 | 13 µM (active) |
| COC(=O)Cc1[nH]n(-c2nc3ccccc3s2)c(=O)c1C(C)=Nc1ccc(OC)cc1 | 9.2 µM (active) |
| CC1(C)N=C(N)NC(Nc2ccc(Cl)cc2)=N1 | inactive |
| O=C(NCCCO)C(=O)Nc1c2c(nn1-c1ccc(F)cc1)CSC2 | inactive |
| Cc1ccc(OCCn2c(CNc3ccccc3C)nc3ccccc32)cc1 | inactive |
| O=C(Cn1nc(C(F)(F)F)c2c1CCCC2)Nc1ccc(Cl)cc1 | inactive |
| CC1CC(C)CN(c2oc(-c3ccc(OCc4ccc(Cl)cc4)cc3)nc2C#N)C1 (configuration not stated) | inactive |
| Cc1ccccc1C(=O)Nc1sc2c(c1C(=O)N1CCC(C)CC1)CCCC2 | inactive |
| COC(=O)CC1Oc2ccccc2-n2cc(-c3ccccc3)nc21 (configuration not stated) | inactive |
| O=C(CSc1ccsc1[N+](=O)[O-])N1CCCCC1 | 18.4 µM (active) |
| COc1ccc(Nc2cc(=O)oc3ccccc23)cc1 | 4.11 µM (active) |
| Cc1cccnc1NC(=O)c1cccc(S(=O)(=O)N2CCN(c3ccc(F)cc3)CC2)c1 | 20.6 µM (active) |
| CC1(C(=O)NS(=O)(=O)c2ccccc2)CCN1C(=O)C/C=C/c1ccccc1 (configuration not stated) | inactive |

| Structure (SMILES) | Potency |
| --- | --- |
| COc1ccc(-n2c(=O)c3c(c4cc(OC)ccc4n3C)n(Cc3cccc(C)c3)c2=O)cc1 | inactive |
| Cc1c(-c2nsc(NC(=O)c3cccc(Cl)c3)n2)nnn1-c1ccccc1C(F)(F)F | 23.1 µM (active) |
| COc1cc(OC)cc(C(=O)NC(C(=O)N2CCC2)C(C)C)c1 (configuration not stated) | inactive |
| CCNC(=S)Nc1ccc2c(c1)c(=O)n(C)n2Cc1ccc(Cl)cc1 | inactive |
| CCOc1ccccc1NC(=O)Cn1nnc(C(=O)NCc2cccs2)c1N | 0.259 µM (active) |
| CCCCn1c(CNC(=O)C23CC4CC(CC(C4)C2)C3)nnc1SCC(=O)Nc1ccc(C)cc1 | inactive |
| O=C(c1ccc(Cl)cc1)n1nc(-c2cccnc2)nc1NCc1ccc(F)cc1 | inactive |
| CCN(CCCNC(=O)CSc1cc(=O)n(C)c2cc(Cl)ccc12)c1cccc(C)c1 | inactive |
| O=C1CC(c2nnc(Cc3ccc(Cl)cc3)o2)CN1c1ccccc1 (configuration not stated) | inactive |
| COc1cccc(NC(=O)C2CCN(c3cc(C)nc4c(-c5ccc(Cl)cc5)c(C)nn34)CC2)c1 | inactive |
| CNC(=O)c1ccsc1NC(=O)c1ccc(S(=O)(=O)N2CCc3ccccc32)cc1 | inactive |
| Cc1cc(C)nc(N/N=C/c2c(CO)cnc(C)c2O)n1 | inactive |
| COc1ccc(C)cc1N(CC(=O)N1CCC(C)CC1)S(=O)(=O)c1ccc(C)cc1 | inactive |
| O=C(Cn1c(=O)n(Cc2ccccc2)c(=O)c2sc3ccccc3c21)Nc1ccccc1F | inactive |
| COc1ccc(C2C(C(C)=O)=C(O)C(=O)N2CCc2c[nH]c3ccccc23)cc1 (configuration not stated) | inactive |
| O=C(OC/C=C/CSc1nnc(-c2cccc3ccccc23)o1)c1ccc(F)cc1 | inactive |
| Cc1ccc(-c2cnc(C3CC3)o2)cc1S(=O)(=O)Nc1cccc(C)c1C | inactive |
| CCc1ccc(OCCCn2c(CCCNC(=O)C3CCCCC3)nc3ccccc32)cc1 | inactive |
| C[N+](C)(C)CCNC(=O)c1c[nH]c2ccccc12 | inactive |
| CCOC(=O)C1CCCN(S(=O)(=O)c2cc(-c3cc(C)no3)ccc2OC)C1 (configuration not stated) | inactive |
| CC(=O)Nc1ccc(N2CCOCC2)c(C(=O)Nc2cccc(C)c2)c1 | inactive |
